Tested on: U-2932
Assay: growth inhibition by drug alone (1 - RLU/untreated control) (fraction); higher = stronger inhibition
Details: 177Lu-lilotomab satetraxetan 0 ug/ml
Procedure: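 U-2932 ABC-DLBCL cells were pretreated or not for 18 h with 1 ug/ml 177Lu-lilotomab satetraxetan (600 MBq/mg), washed and seeded (3000 cells/well) on 384-well plates pre-printed with the Selleck Cambridge Cancer Compound library. Viability was read by RealTime-Glo luminescence on days 3-6 after seeding. Effect = 1 - RLU/mean RLU of the 48 untreated no-drug control wells per plate; Bliss score = (M-E)/(1-Fa), with E the expected Bliss-additive effect.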

SMILES | growth inhibition by drug alone (10 nM, time (day): 3) | growth inhibition by drug alone (10 nM, time (day): 4) | growth inhibition by drug alone (10 nM, time (day): 5) | growth inhibition by drug alone (10 nM, time (day): 6) | growth inhibition by drug alone (1000 nM, time (day): 3) | growth inhibition by drug alone (1000 nM, time (day): 4) | growth inhibition by drug alone (1000 nM, time (day): 5) | growth inhibition by drug alone (1000 nM, time (day): 6)
O=C(c1cc(Cc2n[nH]c(=O)c3ccccc23)ccc1F)N1CCN(C(=O)C2CC2)CC1 [Olaparib (AZD2281)] | 0.0127 | -0.023 | -0.0205 | 0.0558 | -0.0113 | 0.025 | 0.0248 | 0.0776
CCC(C)(C)C(=O)O[C@H]1C[C@@H](C)C=C2C=C[C@H](C)[C@H](CC[C@@H]3C[C@@H](O)CC(=O)O3)[C@H]21 [Simvastatin (Zocor)] | -0.0841 | -0.0759 | -0.00492 | 0.136 | -0.019 | -0.0256 | -0.0695 | -0.0808
Cc1cc(Nc2cc(N3CCN(C)CC3)nc(Sc3ccc(NC(=O)C4CC4)cc3)n2)n[nH]1 [VX-680 (MK-0457, Tozasertib)] | 0.0135 | -0.0133 | -0.0455 | -0.102 | 0.116 | 0.0957 | 0.0508 | 0.219
CCN(CC)CCCCNc1ncc2cc(-c3cc(OC)cc(OC)c3)c(NC(=O)NC(C)(C)C)nc2n1 | -0.118 | -0.118 | -0.0732 | -0.00128 | -0.114 | -0.0849 | -0.071 | 0.0716
COc1cc2ncnc(Nc3ccc(Oc4ccccc4)cc3)c2cc1OC | 0.0897 | 0.0909 | 0.0445 | -0.0326 | 0.038 | 0.0615 | 0.0344 | 0.0553
